AmpC inh no detg: AmpC beta-lactamase inhibition without detergent. AmpC nitrocefin hydrolysis, absorbance 480 nm, 0.0001% Triton. Potency, µM (doses to about 57.1 µM), actives largely listed as inhibitors. actives 0.52% (n = 330,000); note: nearly all actives have a fitted effect of over 20% in size
Target sequence (P00811 whole entry, looked up): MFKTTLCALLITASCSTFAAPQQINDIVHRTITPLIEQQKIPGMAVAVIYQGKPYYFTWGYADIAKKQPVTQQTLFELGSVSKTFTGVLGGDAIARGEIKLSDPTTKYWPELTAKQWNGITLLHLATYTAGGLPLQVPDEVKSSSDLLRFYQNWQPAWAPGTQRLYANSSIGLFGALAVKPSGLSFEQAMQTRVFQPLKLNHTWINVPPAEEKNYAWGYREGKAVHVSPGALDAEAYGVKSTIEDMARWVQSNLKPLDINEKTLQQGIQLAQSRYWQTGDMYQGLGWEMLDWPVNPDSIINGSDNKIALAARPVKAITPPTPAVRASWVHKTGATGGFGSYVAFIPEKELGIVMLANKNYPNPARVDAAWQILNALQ
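20 mM phosphate pH 7.0 + 0.01% (detergent screen) or 0.0001% Triton X-100; 5.3 nM AmpC reagent; cpd preinc 15 min RT; nitrocefin (800 uM stock) to start; A480 q20 s × 4 min; Activity was normalised to no-enzyme and no-compound control wells.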
AmpC detergent: inhibitors of E. coli AmpC beta-lactamase with detergent; P00811; AmpC hydrolysis of nitrocefin, absorbance 480 nm, 0.01% Triton; Potency, µM (top dose mostly 114 µM), usual class: inhibitors; actives 0.041% (n = 370,000); note: nearly all actives have a fitted effect of over 25% in size
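20 mM phosphate pH 7.0 + 0.01% (detergent screen) or 0.0001% Triton X-100; 5.3 nM AmpC reagent; cpd preinc 15 min RT; nitrocefin (800 uM stock) to start; A480 q20 s × 4 min; Activity was normalised to no-enzyme and no-compound control wells.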
AMA1 RON2 block: inhibitors of Plasmodium falciparum AMA1-RON2 interaction; actives 0.2% (n = 360,000); AID 720542; Potency, µM (titrated, usually from 58.2 µM), most hits filed as inhibitors; AlphaScreen AMA1-biotinylated RON2 peptide binding; note: nearly all actives have a fitted effect of over 45% in size
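AMA1 (3D7) with his tag at 25 nM final met compounds first, then biotinylated RON2 peptide at 25 nM; detection used donor plus acceptor beads, 10 µg/mL apiece, read by AlphaScreen after 30 min at room temperature.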
SARS PLP yeast: inhibitors of SARS-CoV papain-like protease in yeast; S. cerevisiae expressing SARS-CoV PLpro, growth rescue; Potency, µM (highest dose often 32.9 µM), most hits filed as activators; actives 0.19% (n = 330,000); calls by dose curve; note: nearly all actives have a fitted effect of over 55% in size
Shiga toxin inh: Shiga toxin inhibition; Vero cells, Shiga toxin protein synthesis inhibition reporter; inhibition, % at 38.7 µM; actives 9.2% (n = 290,000); in the data active = inhibition mostly above about 28%, no sharp cut-off; inactive = mostly below about 43%
CHX counter: affects cycloheximide protein synthesis inhibition readout, counter-screen; max response, %; actives 12% (n = 300,000); AID 2314; cell reporter, cycloheximide protein synthesis inhibition counterscreen; in the data active = max response mostly above about 13%, no sharp cut-off; inactive = mostly below about 14%; note: read at 38.3 µM for the half of the compounds with a filed dose
Of the large screens only hits and unclear results are named; the others gave an inactive call. This excerpt belongs to a sample that is enriched for hits. Unless noted, calls come from the whole dose curve; as a rule, active = well fitted curve in the direction sought with a large enough effect; inconclusive = small, poorly fitted or top-dose-only effect, or another doubt; inactive = no such curve, though single readings can be large; an effect the other way counts as inactive or inconclusive.

Cn1nc(C(=O)OCC(=O)NCc2ccc(Cl)cc2)c2ccccc2c1=O	none (no result: AmpC detergent, Shiga toxin inh, CHX counter)
Nn1c(-c2cccc(Br)c2)n[nH]c1=S	AmpC detergent inconclusive
COC(=O)c1ccc(NC(=S)Nc2ccccn2)cc1	SARS PLP yeast inconclusive, Shiga toxin inh 73.2, CHX counter 41.5
COc1ccc2cc3cc(C(=O)NCC4COc5ccccc5O4)oc3nc2c1 (stereo not given)	CHX counter 39.5
Cc1nc2sc(C(=O)c3ccccc3)c(N)c2c(C)c1C	CHX counter 24
COc1ccc(OCCSc2nc(N)cc(N)n2)cc1	Shiga toxin inh 101, CHX counter 49
CN(C)c1ccc(-n2cccc2)cc1	AMA1 RON2 block 20µM, CHX counter 16
Cc1cccc(NC(=S)c2nc3ccccc3s2)c1	AmpC detergent inconclusive, AMA1 RON2 block inconclusive, Shiga toxin inh 86, CHX counter 28
c1ccc(-c2ccncc2)cc1	none (no result: AmpC detergent, Shiga toxin inh, CHX counter)
O=C1/C(=C/c2cccs2)SC(=S)N1CCC(=O)N1CCCCC1CCO (stereo not given)	Shiga toxin inh 120.6, CHX counter 38.5
CCOc1ccccc1C(=O)OCC(=O)Nc1ccc(OC(F)F)cc1	CHX counter 17
Cc1cc(NC(=O)Nc2ccc(N(C)C)cc2)c2cc(F)cc(F)c2n1	Shiga toxin inh 34, CHX counter 28 (no result: AmpC inh no detg, AmpC detergent, AMA1 RON2 block, SARS PLP yeast)
COc1ccc(N2Cc3cccc(C(=O)N4CCN(C(=O)c5ccco5)CC4)c3C2=O)cc1	AmpC detergent inconclusive, AMA1 RON2 block inconclusive
Cc1ccc(Cl)c2sc(NC(=O)C3=COCCO3)nc12	Shiga toxin inh 74, CHX counter 27
O=C(CN1C(=O)NC2(CCCCCC2)C1=O)c1ccc(F)cc1	none (no result: SARS PLP yeast, Shiga toxin inh, CHX counter)
Cc1ccc(-c2cc3ncc(C#N)c(N)n3n2)cc1	Shiga toxin inh 69, CHX counter 24
O=C(COc1ccccc1)Nc1ccc(Cl)cn1	Shiga toxin inh 62, CHX counter 62
O=C(NCc1nc2ccccc2[nH]1)C1CCCCC1	none
COc1ccc(C2=NN(C(=O)c3ccncc3)C(c3ccccc3O)C2)cc1 (stereo not given)	none (no result: SARS PLP yeast)
COc1ccccc1OCCCCOc1ccccc1F	CHX counter 34
COc1cc(/C=N/n2c(C)nc3ccccc3c2=O)cc(OC)c1O	none
CC(=O)Nc1ccccc1C(=O)C(=O)Nc1cccc(Br)c1	Shiga toxin inh 100, CHX counter 37
O=C(NCCO)c1nc(NCCO)c2ccccc2n1	AmpC detergent inconclusive
NC(=O)NC(=O)COC(=O)c1ccc2noc(-c3ccccc3)c2c1	none
CC1CCN(CCc2nc3cc(NC(=O)Nc4ccccc4)ccc3n2C)CC1	Shiga toxin inh 111, CHX counter 35
COC(=O)c1ccc(NC(=O)Nc2ccc(F)cc2F)cc1	Shiga toxin inh 142.7, CHX counter 36.7
Cc1cccc(NC(=O)c2ccc(S(=O)(=O)C(F)F)cc2)c1C	CHX counter 16
COc1ccc2c(c1)NC(C)(C)C=C2C	AMA1 RON2 block inconclusive
O=C(NCc1ccco1)C1CCN(c2nc3ccccc3n2Cc2ccccc2F)CC1	CHX counter 22
CCn1c(=O)c(C(=O)Nc2ccccn2)c(O)c2ccccc21	none
O=[N+]([O-])c1ccc(O)c(C=Nc2ccc3nc(-c4ccccc4)[nH]c3c2)c1	Shiga toxin inh 70, CHX counter 28
COCCN1Cc2cccc(C(=O)N3CCN(c4cc(C)ccc4C)CC3)c2C1=O	AmpC detergent inconclusive
Cc1nn(C)c(C(=O)N2CCc3ccccc32)c1Br	none
O=C(COC(=O)c1c(F)cccc1F)NCc1ccc2c(c1)OCO2	none (no result: Shiga toxin inh, CHX counter)
CCn1c(Cc2cccs2)nnc1SCC(=O)Nc1ccc(OC)c(OC)c1	AmpC detergent inconclusive
O=C(O)c1[nH]c2ccccc2c1C(c1ccccc1)c1c(C(=O)O)[nH]c2ccccc12	none
c1ccc(-n2ncc3c(NC4CCCCCC4)ncnc32)cc1	Shiga toxin inh 62, CHX counter 45
CC(C)(C)CN1CCC(Oc2cccc(C(=O)NCCCOc3cccnc3)c2)CC1	SARS PLP yeast inconclusive
Cc1nn(C)c(C)c1S(=O)(=O)N1CCC(C(=O)NCCC2=CCCCC2)CC1	none
Cc1ccc(NC(=O)c2c3c(nc4ccccc24)CCC3)cc1	none
O=C(CCCc1c[nH]c2ccccc12)N1CCOCC1	CHX counter 19
O=C(c1cccc(C(F)(F)F)c1)C1CCCN(C(=O)Cn2cncn2)C1 (stereo not given)	AmpC detergent inconclusive, CHX counter 13
CCC1(C)Cc2nc3sc(C(=O)O)c(N)c3cc2CO1 (stereo not given)	none
CC(C)CCNC(=O)NC(=O)COc1ccccc1C#N	Shiga toxin inh 30, CHX counter 19
O=C1C(Cl)=C(Nc2ccccc2O)C(=O)N1CCc1ccccc1	CHX counter 30
CCN(CC)S(=O)(=O)c1ccc(C(=O)NCc2ccc3[nH]c4c(c3c2)CCCC4)cc1	AmpC inh no detg 25µM
Nc1ccc(-c2nc3ccccc3s2)cn1	Shiga toxin inh 104
N/C(=N\OC(=O)Cc1ccccc1[N+](=O)[O-])c1cccc(Br)c1	CHX counter 18.4
c1ccc(N2CCN(c3nc4ccccc4[nH]3)CC2)nc1	AmpC detergent inconclusive, Shiga toxin inh 49, CHX counter 22
O=C(O)[C@@H]1CCCN1S(=O)(=O)c1cccc2cccnc12	none (no result: Shiga toxin inh, CHX counter)
CCN(c1ccccc1)S(=O)(=O)c1ccc(OC)c(NC(=O)CCc2nc3ccccc3c(=O)[nH]2)c1	AmpC inh no detg 35.5µM, AmpC detergent inconclusive (no result: Shiga toxin inh, CHX counter)
C=CCNC(=S)N(Cc1ccccc1)Cc1ccccc1	AmpC detergent inconclusive
COCCn1c(CN2CCN(c3ccccc3)CC2)nc2c1c(=O)n(C)c(=O)n2C	none (no result: AmpC inh no detg, AmpC detergent, SARS PLP yeast, Shiga toxin inh, CHX counter)
Cc1noc(C)c1C(=O)Nc1nc2ccccc2s1	none (no result: Shiga toxin inh, CHX counter)
COc1ccc(C)cc1N(CC(=O)Nc1cccnc1)S(=O)(=O)c1ccc(C)cc1	none
COC(=O)c1oc2ccccc2c1N	none
CCCCCC/C=N/Nc1nnc(Cc2ccccc2)c(=O)[nH]1	AmpC inh no detg inconclusive
CC(C)c1nnc(NC(=O)c2nc(S(=O)(=O)Cc3ccccc3F)ncc2Cl)s1	Shiga toxin inh 106, CHX counter 56
C[C@H](c1ccccc1)N1C[C@@H](COCc2ccccc2)Oc2cc(N3CC[C@H](O)C3)ccc2S1(=O)=O	none (no result: AmpC inh no detg, AmpC detergent, SARS PLP yeast, Shiga toxin inh, CHX counter)
O=C(NCc1ccco1)c1ccc(-c2cccc(Cl)c2)o1	Shiga toxin inh 71, CHX counter 52
C#CCNC(=O)C1=C[C@H](C2CCCCC2)C[C@H](OCc2ccc(CO)cc2)O1	Shiga toxin inh 52, CHX counter 14
